Experimental data as given in PubChem BioAssay (NCI).
About 83,000 compounds went through this panel and 20% of them were active in at least one assay; those are over-represented in the sample as a whole.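 Single-dose data. Exposure time 48 hours. Values below 10 considered active.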 Calls of active or inactive are those of the source.

Assays:
Assay in all cases: NCI-60 one-dose screen, 48 h (100 = growth as untreated, 0 = no growth, -100 = all killed)
Conditions in all cases: 10 µM unless noted
[1] = tested on: HCT-15 colon
[2] = tested on: HT29 colon
[3] = tested on: SNB-75 CNS
[4] = tested on: SNB-19 CNS
[5] = tested on: U251 CNS
[6] = tested on: PC-3 prostate
[7] = tested on: SK-MEL-5 melanoma
[8] = tested on: UACC-62 melanoma
[9] = tested on: LOX IMVI melanoma
[10] = tested on: SK-MEL-28 melanoma

Measured: growth

O=C(/C=C/c1ccc2ccccc2c1)Nc1ncc(Cc2ccccc2)s1
inactive: [1] 55.7% | [2] 69.5% | [3] 34.4% | [4] 69.5% | [5] 25.8% | [6] 71.2% | [7] 92.8% | [8] 59.8%

[B-][N+](CC)(CC)c1ccccc1
inactive: [1] 100% | [2] 107% | [3] 84.1% | [4] 105% | [5] 99% | [6] 99.4% | [7] 104% | [8] 111% | [9] 109% | [10] 99.7%

CCOc1ccc(NC(=O)c2ccoc2COc2ccccc2)cc1
inactive: [1] 101% | [2] 107% | [3] 107% | [4] 95.3% | [5] 99.4% | [6] 95.7% | [7] 99.1% | [8] 79.8%

C=C(C)[C@@H]1CC[C@]2(C(=O)O)CC[C@]3(C)[C@H](CC[C@@H]4[C@@]5(C)C/C(=C/c6ccc(OC)cc6)C(=O)C(C)(C)[C@@H]5CC[C@]43C)[C@@H]12
inactive: [2] 16% | [3] 27.2% | [4] 32.3% | [5] 25.4% | [6] 15.5% | [8] 17.1%
active: [1] 5.16% | [7] 6.21%

Cc1ccc(Nc2c(C(N)=O)cnc3ccc(S(=O)(=O)Nc4cc(C)on4)cc23)cc1
inactive: [1] 108% | [2] 98.3% | [3] 81% | [4] 94.7% | [5] 95.6% | [6] 86.5% | [7] 99% | [8] 91.8% | [9] 95.8% | [10] 101%

C/C(=N/NC(N)=S)C(=O)O
inactive: [1] 82.9% | [2] 56.5% | [3] 95.3% | [4] 98.4% | [5] 73.9% | [6] 72.8% | [7] 102% | [8] 99.9% | [9] 74.9%

OCC12CCCC(CO)(COC1)C2O (centres undefined)
inactive: [1] 106% | [2] 105% | [3] 96.4% | [4] 116% | [5] 99.2% | [6] 99.7% | [7] 99.8% | [8] 107% | [9] 98.6% | [10] 107%

C[N+](C)(CCCCCC[N+](C)(C)C1c2ccccc2-c2ccccc21)C1c2ccccc2-c2ccccc21
inactive: [1] 105% | [2] 110% | [3] 95% | [4] 105% | [5] 96.4% | [6] 98.2% | [7] 111% | [8] 108% | [9] 104% | [10] 111%

N=c1c(S(=O)(=O)c2ccccc2)cc2c(=O)n3ccccc3nc2n1C1CCCC1
inactive: [1] 86.2% | [2] 117% | [3] 61.1% | [4] 90.3% | [5] 85.9% | [6] 85% | [7] 84.2% | [8] 80.2% | [10] 102%

Cn1cc(-c2csc(-c3cn(C(=O)OC(C)(C)C)c4ccc(Br)cc34)n2)c2cccnc21
inactive: [1] 93.4% | [2] 93.4% | [3] 78.9% | [4] 93.2% | [5] 87.4% | [6] 87.5% | [7] 97% | [8] 91% | [10] 108%

COc1cnc2c(c1)C(=O)c1c-2n(CCCN2CCN(CCO)CC2)c(=O)c2cc([N+](=O)[O-])ccc12
active: [1] -26.3% | [2] -85.7% | [4] -1.88% | [5] -84.2%
inactive: [3] 73.1% | [6] 44.4% | [7] 53.9% | [8] 37.8% | [10] 102%

S=c1[nH]nc2ccccn12
inactive: [1] 101% | [2] 87.5% | [3] 88.7% | [4] 110% | [5] 114% | [6] 108% | [7] 92.3% | [8] 108% | [10] 109%

N#CC1=C(N)Oc2c(c(N)nn2-c2ccccc2)C1c1ccc(Cl)cc1Cl (centres undefined)
inactive: [1] 100% | [2] 115% | [3] 73.2% | [4] 95.2% | [5] 91.6% | [6] 94.5% | [7] 101% | [8] 88.7% | [10] 104%

COc1cc2[nH]c(C(=O)c3cc(OC)c(OC)c(OC)c3)c(N)c2cc1C#CCO
active: [2] 1.02% | [3] 8.88% | [7] -0.319%
inactive: [1] 19.6% | [4] 26.3% | [5] 22.8% | [6] 10.6% | [8] 31.2% | [9] 39.4% | [10] 14.3%

O=C(CI)Nc1ccc(O)c2ccccc12
inactive: [3] 54.2% | [4] 46.1% | [6] 43.3% | [10] 41.5%
active: [1] -10.1% | [2] 0.99% | [5] -28.4% | [7] -47.7% | [8] -58.7% | [9] -60.6%

COc1ccc(-c2cc(/C=C/C(=O)c3ccc(N)cc3)[nH]n2)cc1
inactive: [1] 17% | [2] 10.4% | [4] 27.6% | [5] 14.4% | [6] 26.4% | [7] 23.9% | [8] 24.7% | [10] 34.6%
active: [3] -0.764%

Nc1c(C(=O)Nc2cccc(Cl)c2)sc2ncc(Cl)cc12
inactive: [1] 80.7% | [2] 90.3% | [3] 59.6% | [4] 105% | [5] 10.6% | [6] 95.7% | [7] 94.3% | [8] 95.5% | [9] 44.8% | [10] 91.7%

CN1CCN(CC#CCn2c3c(c4ccccc42)C[C@]2(C)[C@H]4CC[C@@H]5[C@H]6[C@H]7OC(=O)[C@@]6(CCC7(C)C)CC[C@@]5(C)[C@]4(C)CC[C@H]2C3(C)C)CC1
inactive: [1] 38.1% | [2] 30.4% | [3] 113% | [4] 87.6% | [5] 25% | [6] 58.5% | [7] 93.3% | [8] 99.5% | [10] 106%

Cc1cc(Cl)c2c(N(C)C)cccc2n1
inactive: [1] 94.1% | [2] 78% | [3] 93.6% | [4] 105% | [5] 105% | [6] 119% | [7] 101% | [8] 105% | [9] 84.1% | [10] 113%

c1csc(-c2nc(-c3cc4ccccc4c(N4CCOCC4)n3)cs2)c1
inactive: [1] 90.4% | [2] 97.1% | [3] 81.5% | [4] 87.1% | [5] 82.2% | [6] 93.4% | [7] 54.5% | [8] 28.9% | [10] 55.2%

Cc1cc2nc3c4cc([N+](=O)[O-])cc([N+](=O)[O-])c4n(CCN(C)C)c3nc2cc1C
inactive: [1] 57.2% | [2] 65.6% | [3] 72.3% | [4] 68.2% | [5] 81.6% | [6] 77.1% | [7] 92.4% | [8] 87% | [10] 98.6%

c1ccc(C2Cc3ccccc3C2=NC2CCCCC2)cc1 (centres undefined)
inactive: [1] 94.9% | [2] 106% | [3] 92.3% | [4] 104% | [5] 97.9% | [6] 84.4% | [7] 103% | [8] 99.6% | [9] 103% | [10] 114%

O=C1/C(=C\c2ccco2)SC(=S)N1CCc1ccc(O)cc1
inactive: [1] 92.7% | [2] 114% | [3] 78.5% | [4] 95.6% | [5] 96.7% | [6] 97.5% | [7] 97.4% | [8] 85.3% | [10] 98.3%

O=C(/C=C\c1ccc2c(c1)OCO2)/C=C/c1ccc2c(c1)OCO2
inactive: [1] 11% | [2] 32.1% | [3] 75.7% | [4] 68.9% | [5] 19.4% | [6] 91.1% | [7] 84% | [8] 75.1% | [10] 105%

COC(=O)c1cc(=O)nc(N/N=C/c2ccc(C)cc2)s1
inactive: [1] 86.2% | [2] 104% | [3] 91.7% | [4] 109% | [5] 107% | [6] 91.2% | [7] 98.9% | [8] 115% | [9] 109% | [10] 104%

C=C(C)[C@@H]1CC[C@]2(C(=O)OC)CC[C@]3(C)[C@H](CC[C@@H]4[C@@](C)(CC/C(N)=N/O)[C@H](C(=C)C)CC[C@]43C)[C@@H]12
inactive: [1] 102% | [2] 99.1% | [3] 95.4% | [4] 95.9% | [5] 97.7% | [6] 86.1% | [7] 94.2% | [8] 99.6% | [10] 101%

Cc1nc([P+](c2ccccc2)(c2ccccc2)c2ccccc2)c(Sc2sc(-c3ccccc3)nc2[P+](c2ccccc2)(c2ccccc2)c2ccccc2)o1
inactive: [1] 30.2% | [4] 16.2% | [5] 14.3% | [8] 19.2% | [10] 54.5%
active: [2] 4.54% | [3] -3.87% | [6] 3.44% | [7] -17.1%

O=c1[nH]ncc(Br)c1Br
active: [2] -35.1%
inactive: [1] 15.7% | [3] 79.8% | [4] 72.4% | [5] 30.9% | [6] 65.7% | [7] 69.4% | [8] 87.3% | [10] 14.7%
